# PubChem BioAssay (EPA / NIEHS)
# Values joined by “and” are separate entries in the source; they are usually repeats but may differ in a detail not shown here. Equal values may be shown once. Some compounds were tested as several samples or in several runs, with calls that do not always agree. Active and inactive are the calls of the source. How the source made its calls: active means hit-call score of the fitted dose curve at least 0.9, where 1 is the maximum; inactive means score below 0.9.
# Experiment: CCTE_Padilla_ZF_144hpf_TERATOSCORE: (Legacy) CCTE's 144 Hour Post-fertilization zebrafish Assay Teratoscore, Padilla Lab (AID 2283679);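 on AC50: teratogenicity score from eye scoring of death hatching and malformations at 144 hpf; higher score means more developmental defects relative to DMSO baseline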
# Description: CCTE_Padilla_ZF_144hpf is a whole embryo, multiplexed assay. Zebrafish embryos were exposed to chemicals starting 6 hr post-fertilization for 5 days in 96-well plates. Developing larvae were examined microscopically daily for malformation and mortality.CCTE_Padilla_ZF_144hpf_TERATOSCORE is one of one assay component(s) measured or calculated from the CCTE_Padilla_ZF_144hpf assay. It is designed to make measurements of developmental malformations and mortality as detected with brightfield microscopy.Data from the assay component CCTE_Padilla_ZF_144hpf_TERATOSCORE was analyzed into 1 assay endpoint. This assay endpoint, CCTE_Padilla_ZF_144hpf_TERATOSCORE, was analyzed in the positive analysis fitting direction relative to DMSO as the negative control and baseline of activity. Using a type of morphological reporter, gain-of-signal activity can be used to understand changes in developmental defect as they relate to the whole embryo. To generalize the intended target to other relatable targets, this assay endpoint is annotated to the malformation intended target family, where the subfamily is total.
# Zebrafish husbandry: Wild type adult zebrafish (Danio rerio; undefined outbred stock obtained from Aquatic Research Organisms, Hampton, NH, 03842) were housed in an AAALAC-approved animal facility at 28C with a 14:10 h light: dark cycle (lights on at 08:30 h). Adult fish (2-3 females per male; density = 15-20 adults per tank) were kept in one of several 9-liter (L) flow-through colony tanks (Aquaneering Inc., San Diego, CA). All adults in a colony tank were placed in a 2 L (static) breeding tank (Aquatic Habitats, Apopka, FL) one hour prior to light onset. Typically, adults from two to three colony tanks were mated on the same day. Two hours after light onset the adults were returned to the colony tank. All embryos were gathered from each breeder tank, pooled, and placed in a 28C water bath for 2 h, followed by two washes with 0.06% bleach (v/v) in 10% Hanks' Balanced Salt Solution (13.7 mM NaCl 0.54 mM KCl, 25 uM Na2HPO4, 130 uM CaCl2 100 um MgSO4 and 420 um NaHCO3,), hereafter referred to as Hanks' solution, for 5 min in order to remove any residual bacteria or fungi. Immediately following washing, the embryos were examined, and healthy embryos were separated from dead or unfertilized eggs and moved into fresh Hanks'. Single Concentration Study: The chemicals were arrayed on a 96-well stock plate, 80 chemicals per plate, 20 mM concentration of each, with 16 DMSO (vehicle) controls. The embryos were exposed to the chemicals (80 Mfinal concentration, renewed daily) by immersion from 0 dpf until 5 dpf. Eighty micromolar was chosen as the highest concentration for two reasons (1) because the stock solutions were prepared at 20 mM in 100% DMSO. On 6 dpf, each embryo/larva was assessed for viability, hatching status and malformations. There were 4 embryos per concentration per chemical (each embryo on a separate microtiter plate). […] Chemical exposures: Zebrafish embryos were exposed in 96-well plates. Briefly, on day 0, approximately 6-8 h after fertilization, zebrafish embryos (with chorions) were placed 1 embryo per well in Millipore Multiscreen Nylon mesh plates (catalog number MANMN4050, Millipore Corp, Bedford, MA) and exposed to nominal concentrations of the chemicals. In each well, 1 ul of the chemical in DMSO from the stock plate was diluted with 250 ul of 10% Hanks' solution; the final DMSO concentration was 0.4% (v/v) in all wells; vehicle controls receives DMSO only. Each plate was sealed with a non-adhesive material (Type A, BioRad, Hercules, CA), covered with a lid, and wrapped in Parafilm to minimize evaporation. All embryos and larvae were kept in a 26C incubator with a 14:10 h light-dark cycle (with lights on at 08:30 h and off at 22:30 h). […]
Structure (SMILES),AC50,outcome
CC(C)(c1ccccc1)c1ccc(O)c(C(C)(C)c2ccccc2)c1,4.58 µM (active),
CC(C)(C)CC(C)(C)c1ccc(O)cc1,4.55 µM (active),
COc1cc(-c2ccc(N)c(OC)c2)ccc1N,52.6 µM (active) and 79.3 µM (active),
CCOP(=S)(OCC)Oc1nc(Cl)c(Cl)cc1Cl,4.72 µM (active),
C[C@]12CCC(=O)C[C@@H]1CC[C@@H]1[C@@H]2CC[C@]2(C)[C@@H](O)CC[C@@H]12,11.6 µM (active),
Cn1sc(Cl)cc1=O,14.9 µM (active),
C[C@@H]1C[C@@H]([C@H](O)CC2CC(=O)NC(=O)C2)C(=O)[C@@H](C)C1,6 µM (active),
CCN1CCC2(CC1)COc1cc3c(cc12)N(C(=O)c1ccc(-c2ccc(-c4nnc(C)o4)cc2C)cc1)CC3,54 µM (active),inactive
O=C(O)C(Cl)(Cl)Cl,,inactive
O=C(O)C(F)(F)C(F)(F)C(F)(F)C(F)(F)C(F)(F)C(F)(F)C(F)(F)C(F)(F)C(F)(F)C(F)(F)F,8.02 µM (active),
NC(=O)O,,inactive
CN(C)N=O,,inactive
CCCCCCCCc1ccc(O)cc1,5.21 µM (active),
CCOP(=S)(OCC)SCSP(=S)(OCC)OCC,5.5 µM (active),
O=c1[nH]c(=O)[nH]c(=O)[nH]1,,inactive
Oc1cccc2cccnc12,4.78 µM (active),
O=[N+]([O-])c1ccc(O)c([N+](=O)[O-])c1,4.96 µM (active),
C=C(C)C(=O)[O][Sn]([CH2]CCC)([CH2]CCC)[CH2]CCC,0.0483 µM (active),
CC12CC1(C)C(=O)N(c1cc(Cl)cc(Cl)c1)C2=O (stereo not given),,inactive
ClCC(Cl)CCl,,inactive
O=C1C2(Cl)C3(Cl)C4(Cl)C(Cl)(Cl)C5(Cl)C3(Cl)C1(Cl)C5(Cl)C24Cl (stereo not given),3.4 µM (active),
CCC(C)(C)c1ccc(O)c(C(C)(C)CC)c1,4.87 µM (active) and 4.82 µM (active),
CC(=O)[O][Hg][c]1ccccc1,0.066 µM (active),
CC(C)(C)c1cc(O)ccc1O,14.4 µM (active),
